# In all, about 53,000 sequences went through this assay and about 3,700 (7%) were called active. The sample as a whole holds a higher share of actives than the screen did. Unmarked numbers belong to inactive results.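 Rule for the calls: active = gene knockdowns whose robust z-score for IL-1 alpha signal is at least 2 or at most -2, so actives lie on both sides; inactive = the rest.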
# Test: Components of the Cytosolic LPS Sensing Pathway: Gene Identification via Genome-wide siRNA Screen;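 note: robust z of the log signal after scaling to non-targeting control siRNA wells of the plate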
# Conditions: RAW264.7 macrophages, IL-1a HTRF, actives lie on both sides, screened at 100 nM (by protocol), cells primed 5 h with Pam3CSK4 first
# Summary of the method: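 IL-1a HTRF of supernatants after 24 hour LipidA transfection of Pam3CSK4-primed (5 hours) RAW264.7 cells, 48h post-siRNA transfection (100 nM). Scores: percent of plate negative-control median, then log-based robust z-score.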
row,Sequence,z-score
1,GGAGAUAACAGAUCUGUUUTT against Fam114a2,-0.843
2,GCAUACCUCCGUAUUGUGATT against Snx30,-0.868
3,CCUAGUCCUGAUUUAUCAGTT against Ddx39b,-2.02 (active)
4,GCUAGUAUUCUAAGAUCUUTT against Mpp6,2.25 (active)
5,GGGCAAGGUGUAUUGUCAATT against D830050J10Rik,-0.00921
6,GCUAAUGUGGAGGACUCACTT against Chml,-0.574
7,CCUAACCAAGAUCCAAUCUTT against 6330549D23Rik,-2.85 (active)
8,GGAAGGUGAUGAAGGAUCGTT against Fam118a,0.0491
9,GGAAAUGAAGAAAAGUGACTT against Stk32a,-0.0588
10,GCAUCAUACCACUGUGUUUTT against Obox1,-1
11,GGUAAAGUUGCUUAAUUAGTT against Msl3l2,0.944
12,GGCAAAGAUUCCAAAAGAGTT against Bsdc1,-1.59
13,CCUCCAAGACUUAAAAGUATT against Csde1,0.776
14,GGAGAUUCAGAAUUACUGATT against Krit1,-0.818
15,GGAUCACCAGACCUUUUUCTT against St7l,-1.94
16,GGAACAGAUGGGUGUGAAATT against Wnt2b,-0.0195
17,GGGUUCAAUAACCACAUCATT against Ttc13,-2.13 (active)
18,GGAGGACUUAGAGAGUAUGTT against Ctdp1,-0.595
19,GGCUUUGUCGUUAAUUUUUTT against Auh,0.322
20,GCUUCACUCCACCUUUCAGTT against Prkcg,0.767
21,CCGCCAUAGGCUCCUUCAATT against Acat3,0.915
22,GGUGGACUUCGAGAACAUATT against Cyp2d26,0.75

row,Sequence,z-score
1,CCCUCUGGAUGGAUCUUCATT against Fbp2,-1.3
2,CCGUAGUAUCCACUGAUUGTT against Olfr1322,-0.34
3,GCAAUGUCGCCAAACGUAATT against Ikzf1,0.457
4,GGUUGCUAUUAUUAUUGGATT against Fnbp4,0.678
5,GGGAGAGAGUUGGCUCUGATT against Prg3,-0.184
6,GGUGUUGUGGAAUAUUUAATT against Cnot6l,1.23
7,CCAUCAUGACGGUUCCCUATT against Mrgpra5,-1.43
8,CGUGAUCCCACAGAUGUAGTT against Csrp3,-0.649
9,GGCUAUGGGAAUCAUGAAUTT against H2bc18,-2.84 (active)
10,GGCACAAACUAGAUGCAGATT against Ccdc68,-0.669
11,AAUUGAAGACUGUAAAUACTT against Sst,1.83
12,GGUAUUCACACUGAAGCCCTT against H2-DMa,0.108
13,GCUAUGGAUCAAAGAAUUATT against Senp1,0.204
14,GGUAAUUAAAACCAUGGAGTT against Rex1bd,-0.0412
15,GGACCCAGAGAAGAUCAAATT against Etfrf1,0.514
16,GGGUACAAAACUUGAACUUTT against Gins3,2.84 (active)
17,GGAGCACUUUAAGUUAUACTT against Rnf225,1.73
18,GCAAAUCAUGACUAUUGUATT against Atat1,0.00079
19,GCCCGGAAUAUAUAGCCCUTT against Hdac10,-0.706
20,GGAGCAUAUACAACUCAGCTT against Dis3l,0.1
21,GGAUGUACGGAAGCGAUUCTT against Gmpr2,0.404
22,CCCUAACAUACUGGAGCUATT against Erfe,3.56 (active)

row,Sequence,z-score
1,GCCUAAAGCUUUUCUACAATT against Mlph,0.161
2,GCCUGUGUGCUGUUGUGUUTT against Krtap5-1,1.33
3,GGAACUUAAGACUUUCAAGTT against Abcf2,0.904
4,GGAAGGAUAUGAGAAUUUCTT against Nt5c3,2.51 (active)
5,GGGUAUGGUUUCAUCACUUTT against Boll,-2.71 (active)
6,GCAACAGUGAAAUAGCACATT against Krit1,0.179
7,GACCUACCAGAUGAAGGUCTT against Vmn1r28,0.29
8,CCGGAAGAGCUUGCUUUAUTT against Sgpp2,1.19
9,CCCAUUUGAAAUUAGGGUATT against Mief1,0.607
10,GCCAGUAGUAGUAGAAUAATT against Gm4841,0.997
11,GGACAAGCUCCAAAACAACTT against Srsf4,-0.292
12,CCUCACCAGGUAAAUUUUUTT against Ro60,-1.25
13,GGAGAUUGAAGAGCUCCGATT against Cabp1,-0.0021
14,GGUUUUGUAGGAGUCUCUCTT against Vmn1r54,0.247
15,GGGCAUAUUCACGAUCAAUTT against Fut2,1.43
16,GGAUGUCUAUUUUUGGUCATT against Esd,-0.819
17,GCGAUUCAGAGACCUAUGGTT against Aven,-2.22 (active)
18,GGAUGACUCUAUCUUUCUATT against Igfbp4,0.892
19,CCCACAGAACCACACAUUCTT against H2-DMa,3.11 (active)
20,GGCAUAUACACAAUUGAUATT against Arsk,-1.27
21,GCAGAGAUAAAUUGGAAAGTT against Art2b,0.292
22,GCUCUACAUCGAAUUGCUGTT against Lig4,4.14 (active)

row,Sequence,z-score
1,CCCAAAGAUAGAGCUCUGUTT against Sec61a2,-1.94
2,UGUGGUCUUAGAAUCUAGCTT against Tdpoz3,4.49 (active)
3,GAAAAGAGUUUCCACGAGATT against Il19,0.0645
4,GGAGAAGAGUCAAGAGCUCTT against Vxn,0.103
5,GGGAAUGAACCUAGAAGAGTT against Tymp,-1.2
6,GCCACGACCAUUCAGACUCTT against Lrrc42,1.27
7,GGAAGGCCGCAUACUGAUGTT against Scgn,-0.218
8,GCUUGUUCACCCAGUUAUGTT against Hexdc,1.15
9,CCCUCUCUACGAUGACUCUTT against Parm1,-2 (active)
10,GGUAAAACCCAAUAGUAACTT against Gclm,0.45
11,CGAUCCAUGUUGUAAGCGCTT against Adam39,0.347
12,GGUCCAGCAUUUGAAAUUATT against Moap1,0.291
13,GGUUUUUAAGGGAAGGCCCTT against Ntmt1,0.284
14,GGCAGUGAAGAGAAGAAGUTT against Trub2,-0.835
15,GGAUAAGGAGAUGAAUUCCTT against Aard,1.01
16,GGUGAUACCUCUGUCCUGGTT against Exosc5,-1.17
17,GGAAGCAUGUGAGAGAAAATT against C130026I21Rik,-1.03
18,GCAUUGAAGUCACCUCCACTT against Clcn2,0.161
19,GGAAGAAGAAGAUAAAGCGTT against Grk6,0.184
20,GACAUAUUUGGGUUUCUAATT against Vmn1r15,-0.645
21,GUUUUUCUGGGCAAUUUUATT against Olfr739,2.11 (active)
22,AGGAAUGCCCAGGUCUCAGTT against Lst1,-1.07

row,Sequence,z-score
1,AUUCAUUGGGAAAAAUUAUTT against Olfr127,-2.38 (active)
2,GGACACAGAAUGUUCUUGGTT against Rps3,0.029
3,GGCAGAUCAGAAUUGAAUUTT against Fgd6,-0.528
4,GUGCAUUGUCUUUUGUAGATT against Olfr1095,-0.753
5,GGUACGAAGUCAAAGUGAATT against Dnmt3l,0.0494
6,GGUUCAGAUCCCUAAAAUATT against Ago4,-0.557
7,CGAGCUAUCCACUUAAUCATT against Irak3,-0.859
8,GCAGCAGGAAGGAUCAUUCTT against Ly6h,-0.0488
9,CCUCUCUUUAACAGGUCACTT against 1700034H15Rik,1.35
10,GGUAUUUAGGUUGAUAACATT against Kbtbd8,-0.206
11,CCAUUCCCGCAUCCAUGUGTT against Zfp672,-2.23 (active)
12,GGUGAUUGCUGAAGACGAGTT against Fbxw8,-0.172
13,GCCGACUGGUUAAAUACAUTT against Nme3,5.79 (active)
14,GCCAUUAAGAUCGCUUACUTT against Selenop,-0.432
15,GGCACCAAUUACAAGAAAATT against V1rg10,0.257
16,GGACAAAGAUGAAUAUGUGTT against Spag6l,-0.34
17,GAGAAUGAGUUCUGCCCAGTT against Lhb,2.24 (active)
18,GCCAGUUGGUUACUAUGGATT against Tax1bp3,-0.412
19,GCUGGUACAAGGUGUUUGATT against Pqbp1,0.825
20,GGAGGAAAAUGAUGGAGAGTT against Lysmd1,2.28 (active)
